Records with an inconclusive call do not appear. Active and inactive are the calls of the source. The call rests on the fitted dose curve; in most records, active means well fitted curve in the direction sought with a large enough effect; inconclusive means small, poorly fitted or top-dose-only effect, or another doubt; inactive means no such curve, though single readings can be large; an effect the other way counts as inactive or inconclusive.
Assays:
[1] = Quantitative High-Throughput drug screen in 47 multiple myeloma cell lines against the NCATS MIPE library collection: KMM1_JCRB cell viability assay (AID 1918960); further: nearly all actives have a fitted effect of over 30% in size
Summary of the method: (§1)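 Viability screen: myeloma cells (500/well) incubated 48 h at 37 °C, humidified 5% CO2, with pinned library compounds; CellTiter-Glo added, luminescence read; DMSO wells set 100%, medium-only wells 0%.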

[2] = Quantitative High-Throughput drug screen in 47 multiple myeloma cell lines against the NCATS MIPE library collection: Karpas417_ECACC cell viability assay (AID 1918961); conditions: Karpas417 myeloma viability, CellTiter-Glo ATP luminescence, 48 h; viability (% of DMSO): at 45.8 µM (top of the series)
Summary of the method: (§2)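 CellTiter-Glo luminescence (ATP) after 48 h compound exposure, 37C/5% CO2; 500 cells/well; MIPE 4.0 approved/investigational drugs pinned in; DMSO = 100%, media only = 0% viability.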

[3] = Quantitative High-Throughput drug screen in 47 multiple myeloma cell lines against the NCATS MIPE library collection: JIM3_ECACC cell viability assay (AID 1918963; further: nearly all actives have a fitted effect of over 35% in size)
Summary of the method: (§3)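 Steps: seed 500 cells per well; pin-transfer MIPE 4.0 library; incubate 48 h at 37C, 5% CO2, humidified; add CellTiter-Glo, 5 min room temperature; read luminescence.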

[4] = Quantitative High-Throughput drug screen in 47 multiple myeloma cell lines against the NCATS MIPE library collection: INA6_PLB cell viability assay (AID 1918965; further: nearly all actives have a fitted effect of over 55% in size)
Summary of the method: as §2

[5] = Quantitative High-Throughput drug screen in 47 multiple myeloma cell lines against the NCATS MIPE library collection: JJN3_DSMZ cell viability assay (AID 1918966; further: nearly all actives have a fitted effect of over 50% in size)
Summary of the method: as §2

[6] = Quantitative High-Throughput drug screen in 47 multiple myeloma cell lines against the NCATS MIPE library collection: EJM_DSMZ cell viability assay (AID 1918926; further: nearly all actives have a fitted effect of over 30% in size)
Summary of the method: as §2

[7] = Quantitative High-Throughput drug screen in 47 multiple myeloma cell lines against the NCATS MIPE library collection: AMO1_DSMZ cell viability assay (AID 1918927; further: nearly all actives have a fitted effect of over 30% in size)
Summary of the method: as §2

[8] = Quantitative High-Throughput drug screen in 47 multiple myeloma cell lines against the NCATS MIPE library collection: Karpas620_DSMZ cell viability assay (AID 1918959); further: nearly all actives have a fitted effect of over 30% in size
Summary of the method: as §3

[9] = Quantitative High-Throughput drug screen in 47 multiple myeloma cell lines against the NCATS MIPE library collection: Karpas25_ECACC cell viability assay (AID 1918968; further: nearly all actives have a fitted effect of over 35% in size)
Summary of the method: as §2

[10] = Quantitative High-Throughput drug screen in 47 multiple myeloma cell lines against the NCATS MIPE library collection: KMS27_JCRB cell viability assay (AID 1918970); conditions: KMS27 myeloma cells, CellTiter-Glo ATP viability, 48 h; viability (% of DMSO): at 45.8 µM (top of the series); further: nearly all actives have a fitted effect of over 30% in size
Summary of the method: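 CellTiter-Glo luminescence after 48 h drug exposure at 37 °C; 500 cells/well, 1536-well format, pin-tool compound addition; DMSO = 100%, media-only = 0% viability.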

[11] = Quantitative High-Throughput drug screen in 47 multiple myeloma cell lines against the NCATS MIPE library collection: ARP1_JJKsccF8 cell viability assay (AID 1918928; further: nearly all actives have a fitted effect of over 40% in size)
Summary of the method: as §1

[12] = Quantitative High-Throughput drug screen in 47 multiple myeloma cell lines against the NCATS MIPE library collection: KHM11_PLB cell viability assay (AID 1918962); further: nearly all actives have a fitted effect of over 35% in size
Summary of the method: as §3

[13] = Quantitative High-Throughput drug screen in 47 multiple myeloma cell lines against the NCATS MIPE library collection: H1112_PLB cell viability assay (AID 1918967; further: nearly all actives have a fitted effect of over 30% in size)
Summary of the method: as §2

[14] = Quantitative High-Throughput drug screen in 47 multiple myeloma cell lines against the NCATS MIPE library collection: KMS12BM_JCRB cell viability assay (AID 1918971); further: nearly all actives have a fitted effect of over 35% in size
Summary of the method: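 Relative luminescence from CellTiter-Glo served as the viability signal, referenced to DMSO-treated (100%) and cell-free medium (0%) controls. Treatment lasted 48 hours at 37C with 500 cells per well.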

[15] = Quantitative High-Throughput drug screen in 47 multiple myeloma cell lines against the NCATS MIPE library collection: ARD_JJKsccE7 cell viability assay (AID 1918929)
Summary of the method: as §2

[16] = Quantitative High-Throughput drug screen in 47 multiple myeloma cell lines against the NCATS MIPE library collection: JIM1_ECACC cell viability assay (AID 1918964)
Summary of the method: as §2
Potency means the concentration at half of the fitted maximal effect.

NC(=O)c1nnn(Cc2cc(Cl)c(C(=O)c3ccc(Cl)cc3)c(Cl)c2)c1N
inactive: Potency [2]
active: Potency [1] 5.9 µM | Potency [3] 26.4 µM | Potency [4] 14.8 µM | Potency [5] 20.9 µM

Cc1cc(NC(=O)Nc2ccc(N(C)C)cc2)c2cc(F)cc(F)c2n1
inactive: Potency [6] | Potency [7] | Potency [8] | Potency [1] | Potency [3] | Potency [10]
active: Potency [9] 3.72 µM

C#C[C@]1(O)CC[C@H]2[C@H]3CCc4cc(OC)ccc4[C@H]3CC[C@@]21C
inactive: Potency [11] | Potency [3] | Potency [13]
active: Potency [6] 13.2 µM | Potency [7] 26.4 µM | Potency [12] 18.7 µM | Potency [4] 16.6 µM | Potency [14] 18.7 µM

COc1cc([C@@H]2c3cc4c(cc3[C@@H](O[C@@H]3O[C@@H]5CO[C@@H](C)O[C@@H]5[C@H](O)[C@@H]3O)[C@H]3COC(=O)[C@H]23)OCO4)cc(OC)c1O
active: Potency [4] 0.332 µM | Potency [10] 0.418 µM | Potency [14] 1.48 µM
inactive: Potency [15] | Potency [12] | Potency [5]

CCOC(=O)N1c2ccc(C(F)(F)F)cc2[C@@H](N(Cc2cc(C(F)(F)F)cc(C(F)(F)F)c2)C(=O)OC)C[C@H]1CC
active: Potency [11] 4.69 µM | Potency [14] 13.2 µM
inactive: Potency [7] | Potency [15] | Potency [8] | Potency [1] | Potency [16] | Potency [13] | Potency [10]

CC[C@@H]([C@H](C)O)n1ncn(-c2ccc(N3CCN(c4ccc(OCC5CO[C@@](Cn6cncn6)(c6ccc(F)cc6F)C5)cc4)CC3)cc2)c1=O (some centres undefined)
active: Potency [7] 7.43 µM | Potency [8] 5.9 µM | Potency [1] 5.9 µM | Potency [3] 5.26 µM | Potency [4] 10.5 µM | Potency [5] 4.18 µM | Potency [9] 6.62 µM | Potency [14] 16.6 µM
inactive: Potency [12]

CN(C)CC[C@H](CSc1ccccc1)Nc1ccc(S(=O)(=O)NC(=O)c2ccc(N3CCN(Cc4ccccc4-c4ccc(Cl)cc4)CC3)cc2)cc1[N+](=O)[O-]
active: Potency [6] 5.9 µM | Potency [11] 13.2 µM | Potency [15] 8.33 µM | Potency [8] 0.0662 µM | Potency [1] 4.69 µM | Potency [2] 0.0935 µM | Potency [12] 5.26 µM | Potency [16] 1.48 µM | Potency [4] 18.7 µM | Potency [5] 8.33 µM | Potency [13] 0.0743 µM | Potency [9] 1.48 µM | Potency [10] 0.0187 µM | Potency [14] 0.187 µM

CCCCC(C=O)NC(=O)C(CC(C)C)NC(=O)OCc1ccccc1 (centres undefined)
inactive: Potency [7] | Potency [15] | Potency [8] | Potency [1] | Potency [10]
active: Potency [4] 16.6 µM | Potency [14] 20.9 µM

CC1C(=O)OC2C(O)C34C5CC(C(C)(C)C)C36C(OC(=O)C6O)OC4(C(=O)O5)C12O (centres undefined)
inactive: Potency [15] | Potency [8] | Potency [1] | Potency [3] | Potency [16] | Potency [4] | Potency [5] | Potency [9] | Potency [10] | Potency [14]

Cc1ccc(C(=O)N(CCCN)[C@@H](c2oc3cc(Cl)ccc3c(=O)c2Cc2ccccc2)C(C)C)cc1
active: Potency [7] 0.001 µM | Potency [15] 0.001 µM | Potency [1] 0.001 µM | Potency [12] 9.35 µM
inactive: Potency [11] | Potency [3] | Potency [10]

COc1ccc2cc1Oc1ccc(cc1)C[C@H]1c3cc(c(OC)cc3CCN1C)Oc1c(OC)c(OC)cc3c1[C@H](C2)N(C)CC3
active: Potency [7] 7.43 µM | Potency [8] 5.26 µM | Potency [1] 5.9 µM | Potency [3] 18.7 µM | Potency [4] 18.7 µM | Potency [9] 20.9 µM | Potency [10] 3.72 µM | Potency [14] 13.2 µM

CNc1nc(-c2ccc3c(N)n[nH]c3c2)cc(N2C[C@@H](C(=O)NC3CCCCC3)CC[C@@H]2C)n1
active: Potency [7] 20.9 µM | Potency [11] 11.8 µM | Potency [8] 20.9 µM | Potency [3] 6.62 µM | Potency [4] 2.09 µM | Potency [9] 2.09 µM | Potency [10] 10.5 µM

Cc1ccc(C(=O)N(CCCN)[C@@H](c2nc3cc(Cl)ccc3c(=O)n2Cc2ccccc2)C(C)C)cc1
active: Potency [1] 0.001 µM | Potency [12] 10.5 µM | Potency [5] 18.7 µM | viability (% of DMSO) [10] 70.3%
inactive: Potency [11] | Potency [2] | Potency [3] | Potency [16]

COc1c(C)c2c(c(O)c1CC=C(C)CCC(=O)O)C(=O)OC2
active: Potency [7] 0.935 µM | Potency [11] 6.62 µM | Potency [3] 4.69 µM | Potency [16] 9.35 µM | Potency [4] 0.935 µM | Potency [5] 4.69 µM | Potency [13] 4.18 µM | Potency [9] 13.2 µM | Potency [14] 3.32 µM
inactive: Potency [1]

O=[N+]([O-])c1ccc(Nc2ccccc2-c2ccccc2)c2nonc12
active: Potency [8] 20.9 µM | Potency [4] 26.4 µM | Potency [13] 18.7 µM | Potency [9] 18.7 µM | Potency [10] 20.9 µM
inactive: Potency [11]

Cc1ccc2c(=O)c3cccc(CC(=O)O)c3oc2c1C
inactive: Potency [7] | Potency [15] | Potency [8] | Potency [1]
active: Potency [6] 6.62 µM | Potency [4] 23.5 µM | Potency [13] 26.4 µM

Cc1cc(OCCCS(C)(=O)=O)cc(C)c1-c1cccc(COc2ccc3c(c2)OC[C@H]3CC(=O)O)c1
active: Potency [3] 14.8 µM | Potency [5] 11.8 µM | Potency [13] 20.9 µM | Potency [14] 13.2 µM
inactive: Potency [16]

CCCCc1ccc(NS(=O)(=O)c2ccc(C)c(C(=O)N3CCN(c4cccc(C)c4C)CC3)c2)cc1
inactive: Potency [7] | Potency [15] | Potency [1] | Potency [10]
active: Potency [11] 20.9 µM | Potency [3] 16.6 µM | Potency [5] 23.5 µM | Potency [14] 20.9 µM

CCCCN(CCCC)CC(O)c1cc(Cl)cc2c1-c1ccc(Cl)cc1C2=Cc1ccc(Cl)cc1 (centres undefined)
inactive: Potency [7] | Potency [15] | Potency [8]
active: Potency [6] 16.6 µM | Potency [4] 18.7 µM | Potency [5] 18.7 µM | Potency [13] 26.4 µM | Potency [9] 23.5 µM

CC1CNc2c(cccc2S(=O)(=O)N[C@@H](CCCN=C(N)N)C(=O)N2CC[C@@H](C)C[C@@H]2C(=O)O)C1 (some centres undefined)
active: Potency [8] 23.5 µM | Potency [10] 14.8 µM
inactive: Potency [6] | Potency [15] | Potency [12] | Potency [3] | Potency [4] | Potency [5] | Potency [13] | Potency [9]
